# CXXC DNA block: MLL CXXC-DNA interaction inhibition; Potency, µM (top dose mostly 115 µM), for the others: at the top dose activity change, negative = inhibition, actives largely listed as inhibitors; MLL-CXXC / FITC-HOXA9 DNA fluorescence polarization; hit rate 0.037% among 290,000; AID 2662; Q03164; active means well fitted inhibition curve with a large enough effect in the polarisation, with a control signal flat, not every such curve was filed as active; inconclusive means small, poorly fitted or top-dose-only effect, or effect the other way, or a change in a side signal; inactive means no such curve, though single readings can be large or run the other way; the % refers to the polarisation; further: potency means the concentration at half of the fitted maximal effect
#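 Purified MLL-CXXC (added from a 7 uM solution) was preincubated 5 min at ambient with pinned compounds in 50 mM Tris-HCl pH 7.5, 50 mM NaCl, 1 mM DTT, 0.05% BSA. Fluorescein-labeled HOX-A9 DNA (50 nM solution) followed, 30 min, then polarization read.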
# Menin MLL FP FL: displaces fluorescein MLL peptide from human menin; Fluorescence polarization, fluorescein-MLL peptide displacement from menin; FP activity change, % at 61.4 µM; 290,000 tested, under 10 active; AID 1766; active means well fitted curve in the direction sought with a large enough effect in the polarisation, not every such curve was filed as active; inconclusive means small, poorly fitted or top-dose-only effect, or effect the other way, or a change in a side signal; inactive means no such curve, though single readings can be large or run the other way; the % refers to the polarisation; further: % of control where 0% means no effect
# GLS inh: blocks human kidney-isoform glutaminase activity | O94925 | GLS enzymatic activity, qHTS titration | Potency, µM (titrated, usually from 45.5 µM), for the others: at the top dose activity change, negative = inhibition, actives largely listed as inhibitors | hit rate 0.21% among 410,000 | AID 624170; active means well fitted inhibition curve with a large enough effect; inconclusive means small, poorly fitted or top-dose-only effect, or another doubt; inactive means no such curve, though single readings can be large or run the other way; further: potency means the concentration at half of the fitted maximal effect; on the % scale 0 is the no-effect control and ±100 the full control effect
#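 Human kidney-isoform GLS in 45 mM KH2PO4 pH 8.2, 0.02% Tween-20, with compound, started with 1mM L-Glutamine (added stock). Glutamate oxidase/HRP/Amplex red coupled fluorescence read at start and after 30 min at RT.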
# Menin-MLL TR inh: inhibitors of human menin-MLL interaction, mutant MLL peptide; O00255; Menin + Texas Red MLL mutant peptide, fluorescence polarization; Potency, µM (series often up to 61.6 µM), without a hit: at the highest dose FP activity change, negative = inhibition, usual class: inhibitors; hit rate 0.23% among 270,000; active means well fitted inhibition curve with a large enough effect in the polarisation, with a control signal flat, not every such curve was filed as active; inconclusive means small, poorly fitted or top-dose-only effect, or effect the other way, or a change in a side signal; inactive means no such curve, though single readings can be large or run the other way; the % refers to the polarisation; further: potency means the concentration at half of the fitted maximal effect; % of control where 0% means no effect
# Target sequence (O00255 whole entry, looked up): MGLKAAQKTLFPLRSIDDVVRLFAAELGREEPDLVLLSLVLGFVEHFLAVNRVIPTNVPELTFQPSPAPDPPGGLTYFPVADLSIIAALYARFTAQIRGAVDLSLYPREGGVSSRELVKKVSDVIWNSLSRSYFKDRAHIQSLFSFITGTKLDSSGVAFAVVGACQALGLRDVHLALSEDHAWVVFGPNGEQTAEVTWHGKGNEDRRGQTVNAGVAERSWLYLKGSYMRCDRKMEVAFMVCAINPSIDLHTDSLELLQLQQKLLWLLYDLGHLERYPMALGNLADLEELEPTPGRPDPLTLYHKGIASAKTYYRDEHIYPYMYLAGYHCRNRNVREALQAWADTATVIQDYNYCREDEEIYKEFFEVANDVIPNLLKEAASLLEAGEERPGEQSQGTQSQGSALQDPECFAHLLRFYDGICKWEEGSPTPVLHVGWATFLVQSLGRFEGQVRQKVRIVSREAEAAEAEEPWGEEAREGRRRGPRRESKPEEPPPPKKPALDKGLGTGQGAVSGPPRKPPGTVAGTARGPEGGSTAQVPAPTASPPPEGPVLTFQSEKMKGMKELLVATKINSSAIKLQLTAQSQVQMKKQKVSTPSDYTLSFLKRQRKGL
# CtBP-E1A blk: inhibitors of CtBP/E1A interaction. activity change, % (concentration not given with the values). AID 651724. hit rate 0.49% among 340,000. AlphaScreen GST-E1A/His-CtBP binding, 1536-well; hits give low values; further: on the % scale 0 is the no-effect control and ±100 the full control effect
#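 AlphaScreen with 125 nM GST-E1A and 125 nM His-CtBP (5X stocks) in Tris pH 8.0, 300 mM NaCl, BSA, Tween 20, TCEP. Compounds preincubated 2 h at 37 deg C, then glutathione donor/nickel acceptor beads added for 1 h at 37 deg C in dark.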
# Six1-Eya2 blk: Six1/Eya2 interaction inhibition | Q15475+O00167 | AlphaScreen GST-Six1/His-Eya2 binding, biochemical; hits give low values | activity change, % (concentration not given with the values) | hit rate 0.56% among 360,000 | AID 651725; further: on the % scale 0 is the no-effect control and ±100 the full control effect
#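 Homogeneous AlphaScreen proximity assay pairing GST-Six1 with His-tagged Eya2 (added as 5X mix: 250 nM and 500 nM) in 50 mM Tris pH 8.0, 300 mM NaCl, 1 mM TCEP. Glutathione donor and nickel acceptor beads; 1 h, 37 °C, dark.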
# Active calls of the source: *; ? = inconclusive; . = not tested or not shown; [ ] = dose if it differs, or a comment. This is a sample that favours compounds with a hit; in the whole collection about 0.83% have one here. Unless noted, no stated cut-off is given here; in the data, active means activity change below about -65%; inconclusive means mostly about -30% to -63%; inactive means weaker than that.
SMILES,CXXC DNA block,Menin MLL FP FL,GLS inh,Menin-MLL TR inh,CtBP-E1A blk,Six1-Eya2 blk
O=C(O)CCn1c2c(c3ccccc31)C[C@H](NS(=O)(=O)c1ccc(F)cc1)CC2,.,.,-0.6%,.,.,.
O=C(CSc1n[nH]c(-c2ccccn2)n1)Nc1cccc(Cl)c1,33.2%,.,9.7%,.,-96.8*,-92.5*
CC(=O)Nc1ccc(OC(F)(F)C(F)F)c(NC(C)=O)c1,0.4%,-0.9,-1.4%,3.0%,5.0,2.4
Cc1cccc(C)c1NC(=S)NCCc1ccc(O)c(O)c1,16.1%,-1.6,3.98µM*,11.4%,6.9,-8.4
COC(=O)c1ccc(/C=C2\CCn3c2nc2cc(C(=O)O)ccc2c3=O)cc1,-1.0%,3.3,11.7%,-17.3%,?,-66.1*
COc1ccc(-c2cc(=O)c3ccc(F)cc3[nH]2)cc1,.,-5.3[94.6 µM],.,50.1µM*,.,.
COc1cc(/C=N\NC(=O)CNC(=O)C(c2ccccc2)c2ccccc2)ccc1O,-4.3%,0.0,11.2µM*,.,-7.4,-7.6
N#CC(Cc1ccc(O)c(O)c1)C(=O)N1CCc2ccccc21 (centres undefined),?,?,.,-2.1%,.,.
O=C(Oc1c(CN2CCOCC2)cc(Cl)c2cccnc12)c1ccccc1Br,-8.1%,0.0,0.3%,.,-68.9*,-94.0*
O=c1c2cccc(Cl)c2nc2n1Cc1ccccc1-2,-5.1%,0.9,12.6µM*,.,0.8,25.3
O=C(O)c1ccccc1N=Nc1c(O)[nH]c2ccc([N+](=O)[O-])cc12,4.8%,3.9,9.0%,?,-85.0*,-72.0*
CCCCC(=O)O[C@]1(C(=O)CO)CCC2C3CCC4=CC(=O)CCC4(C)C3C(O)CC21C (some centres undefined),7.9%,-0.5,1.0%,1.8%,.,.
Cc1ccc(OCC(=O)N(Cc2ccco2)Cc2ccc(C)o2)cc1,.,.,-7.2%,.,.,.
CCOc1ccccc1-n1c(SCC(N)=O)nnc1-c1ccc(O)cc1,-16.9%,-0.3,1.8%,0.6%,-90.4*,-89.7*
COc1ccc(OC)c(CCNc2ncnc3onc(-c4ccc(F)cc4)c23)c1,.,.,1.6%,.,.,.
Cc1ccc(N(CC(=O)Nc2ccc(C)c(Cl)c2)S(=O)(=O)c2cccs2)cc1,.,.,1.5%,.,.,.
O=C1CCCC2=C1C1O[C@](CCCCN3C(=O)c4ccccc4C3=O)(Cc3c1ccc1ccccc31)O2,-8.5%[23 µM],-0.8[11.7 µM],.,-5.9%[11.7 µM],.,.
COc1cc(OC)c(OC)cc1/C=N/NC(=O)c1ccc2nc[nH]c2c1,-4.3%,0.9,6.7%,.,-22.6,-14.7
CNS(=O)(=O)c1cc(C(=O)NCc2ccco2)ccc1Cl,3.6%,-0.5,-2.3%,.,21.0,-69.0*
N#Cc1ccccc1CSc1nnc(-c2ccc(Br)cc2)o1,.,.,-4.6%,.,.,.
O=C(N/N=C/c1c(O)ccc2ccccc12)C(=O)N1CCCC1,.,.,-8.2%,.,?,-86.9*
O=c1cc(C(F)(F)F)nc(-n2[nH]c3c(c2=O)CCCC3)[nH]1,9.9%,?,-5.6%,?,-87.5*,-84.6*
O=C(COc1ccc(Cl)cc1)N/N=C/c1cccc2cccnc12,-3.0%,.,0.0%,.,?,?
COc1ccc(NS(=O)(=O)c2cc(NC(=O)/C=C/c3cc(OC)ccc3OC)ccc2N2CCCCC2)cc1,2.6%,0.3,10.8%,10µM*,9.9,-4.0
CCn1c(CSc2nnc(-c3ccncc3)n2C)nc2cc(C(=O)O)ccc21,-24.6%,-15.7,0.0%,.,5.1,2.6
SMILES,CXXC DNA block,Menin MLL FP FL,GLS inh,Menin-MLL TR inh,CtBP-E1A blk,Six1-Eya2 blk
CCCC(=O)NC(c1ccc(OC)cc1)c1ccc2cccnc2c1O (centres undefined),-4.4%,-2.4,-1.3%,-9.9%,-88.3*,-89.7*
CCOC(=O)C1CCN(C2=C(NS(=O)(=O)c3ccc(Br)cc3)C(=O)c3ccccc3C2=O)CC1,14.0%,0.1,30.1%,?,.,-79.7*
CCCn1c(N)c(N2CCCCC2)c(=O)n(CC(=O)Nc2ccc(C(C)=O)cc2)c1=O,.,.,4.47µM*,.,-3.6,4.7
CC(C)n1cc(/C=N/NC(=O)COc2cccc3cccnc23)c2ccccc21,-2.9%,-1.6,99.7%,-10.6%,-1.5,-16.5
Cc1sc2ncnc(N/N=C/c3cccc(O)c3)c2c1C,2.2%,0.0,?,?,-24.1,?
CSS(=O)(=O)c1cccc2cccnc12,4.7%,4.9,?,.,-70.1*,?
NCC(=O)Nc1ccc(Cl)cc1C(=O)c1ccc[nH]1,1.8%,1.1,-12.6%,18.5%,.,-81.3*
Cc1ccc(N=Nc2cc(C)ccc2O)c(C)c1,0.1%,-9.1,-0.8%,0.8%,?,?
O=C(Nc1nc(-c2ccccn2)cs1)C1CC1,2.7%,-1.6,1.8%,-10.1%,-71.7*,?
CCN1CCc2c(sc(N)c2C#N)C1,-13.0%,?,-22.7%,1.6%,4.9,-5.9
Cc1cc(O)c2c(c1)C(=O)c1cccc(O)c1C2=O,3.8%,?,.,8.6%[24.8 µM],.,.
CCOc1ccc(N(CC)S(=O)(=O)N2CCCC(C(=O)Nc3cc(Cl)ccc3OC)C2)cc1 (centres undefined),.,.,-1.7%,.,.,.
Cc1nc(N)sc1-c1csc(Nc2ncccn2)n1,52.6%,-0.6,-22.5%,?,-26.2,?
OC[C@@H]1O[C@](CO)(O[C@H]2O[C@H](CO)[C@@H](O)[C@H](O)[C@H]2O)[C@H](O)[C@H]1O,-8.3%,-3.3,4.7%,-3.9%,.,.
O=C(ONC(=O)C1C2C=CC(C2)C1C(=O)NOC(=O)c1ccccc1)c1ccccc1 (centres undefined),.,.,12.6µM*,.,-1.6,6.8
Oc1[nH]c2ccc(Br)cc2c1N=NC(=S)N1CCOCC1,7.7%,-2.5,-1.2%,.,?,-78.1*
CCN(CC)c1ccc(/C=N/NC(=O)OC)c(O)c1,5.9%,-1.5,49.2%,0.7%,-13.7,-18.9
CC(C)(C)CC(=O)OCC(=O)[C@@]12OC(C)(C)O[C@@H]1C[C@H]1[C@@H]3CCC4=CC(=O)C=C[C@]4(C)[C@@]3(F)[C@@H](O)C[C@]12C,.,.,-17.0%,.,.,.
COc1ccc(OCC(=O)N/N=C/c2cccc3cccnc23)cc1,.,.,5.6%,.,-85.6*,-80.2*
O=C(N/N=C\c1ccc(Cl)s1)c1ccc(Cn2cccn2)o1,2.8%,2.5,?,-6.7%,-11.2,-15.2

# Screening results as filed in PubChem.
